ChEMBL document CHEMBL3988442, “University of Dundee, Small-Polar-MMV Screening Library” (2021)
Screen size: about 69,000 compounds; about 950 (1.4%) showed an effect of 50% or more. The sample holds strong results, similar compounds and a random draw of the others, so the mix is not that of the screen.

What follows are compounds tested on Mycobacterium tuberculosis (assay: Cornell M. t heat shock assay; further: in the data most compounds retested in dose-response had high values).
Type: functional, organism-based
Design: dose or concentration left out as unconfirmed

Row | SMILES | Percent Effect
1 | CCS(=O)(=O)N1CC(=O)N(CCCc2ccccc2)CC(O)C1 (stereo unspecified) | -6.774%
2 | COCCC(C)NS(=O)(=O)c1ccc(C)c(N(C)C)c1 (stereo unspecified) | 1.91%
3 | CC(C)c1nc(N2CCC(N3CCSCC3)CC2)c2cnn(C)c2n1 | -6.323%
4 | Cc1cs/c(=N/C(=O)c2csc(NCC(C)C)n2)[nH]1 | 102.2%
5 | Cc1ccc(S(=O)(=O)Nc2ccc(N3CCSCC3)c(C(=O)O)c2)s1 | -1.51%
6 | Cc1ccc2nc(C3CCCN3Cc3scnc3C)[nH]c2c1 (stereo unspecified) | 1.494%
7 | Cc1ccc(CN2CCC3(C2)C(=O)N(CC(C)C)c2ccccc23)s1 (stereo unspecified) | 104.8%
8 | CC1CN(CC2CCCCC2)CCN1c1ccc2nncn2n1 (stereo unspecified) | 16.09%
9 | CCCc1cncnc1N1CCC(NCc2cc3ccccc3[nH]2)CC1 | 103.5%
10 | CN(Cc1cccnc1)C1CC2(CCN(Cc3cccnc3)CC2)C1.O=C(O)C(F)(F)F.O=C(O)C(F)(F)F.O=C(O)C(F)(F)F | -1.954%
11 | CNC(=O)CN1CCCC12CCN(C(=O)c1ccc(F)cc1)CC2.O=C(O)C(F)(F)F | -33.92%
12 | Cc1cccc(NC(=O)CN2C(=O)CC(C)(C)c3ccccc32)n1 | -2.777%
13 | Cc1ccc(CN2CCOC3(CCN(CC4CCOC4)CC3)C2)cc1.O=C(O)C(F)(F)F.O=C(O)C(F)(F)F (stereo unspecified) | 35.27%
14 | CCOCCCn1c(NC(=O)c2scnc2C)nc2ccccc21 | 84.26%
15 | COc1ccc(CN2C[C@H]3C[C@H](CN(C)C)O[C@H]3C2)cc1.O=C(O)C(F)(F)F.O=C(O)C(F)(F)F | -20.17%
16 | CCOc1ccccc1OCCN(C)Cc1nccn1C | -26.9%
17 | Cc1cc(C)cc(N2CCN(C(=O)CCN3C[C@@H]4CC[C@H]3C4)CC2=O)c1 | -4.633%
18 | CN(C)C(=O)[C@@H]1CC[C@@H]2[C@@H](CCN2Cc2nccs2)O1.O=C(O)C(F)(F)F | 11.33%
19 | CNCc1cc(F)ccc1Oc1ccc(Cl)cc1 | -7.892%
20 | Cc1cc(N(C)Cc2noc(C)n2)n2nc(C)c(C)c2n1 | 0.3178%
21 | CC(OCC1CC1)C(=O)Nc1nccn1Cc1ccccc1 (stereo unspecified) | 81.58%
22 | CC(C)(CNC(=O)C(C)(C)c1ccccc1F)C(N)=O | -4.561%
23 | O=C(N[C@@H]1CN(Cc2c[nH]nc2-c2ccccc2)C[C@H]1O)c1cc[nH]n1 | 1.707%

Row | SMILES | Percent Effect
24 | CN(C)[C@@H]1CCN(C(=O)Cc2cccs2)[C@H]1Cc1cnn(C)c1.O=C(O)C(F)(F)F | 5.582%
25 | CC(C)NC(=O)c1csc(NC2CC2)n1 | 28.59%
26 | CCCc1ccc(OC23CCCN(CC2)C3)c(OC)c1 (stereo unspecified) | 85.22%
27 | Cc1ccsc1CN1C[C@@H]2COC[C@]2(COCC(=O)N(C)C)C1.O=C(O)C(F)(F)F | -23.94%
28 | O=C(CN1CCN(c2ccc3nncn3n2)CC1)NC1CCCC1 | 59.84%
29 | O=C1C[C@H]2CC[C@@H](CN1)N2C1CCOCC1 | -8.619%
30 | CCn1cncc1CN(Cc1ccc(OC)cc1OC)CC1CCCO1.O=C(O)CC(O)(CC(=O)O)C(=O)O (stereo unspecified) | -14.56%
31 | Cc1nc(C(=O)NCc2ccccn2)cc(C2CCCN2)n1 (stereo unspecified) | 45.77%
32 | Cn1cc(CN2CCCC23CCN(C(=O)c2ccncc2)CC3)cn1.O=C(O)C(F)(F)F | -22.55%
33 | O=C(O)C(F)(F)F.c1cc(CN2CCc3c(nnn3CC3CC3)C2COCC2CC2)co1 (stereo unspecified) | -36.71%
34 | Cc1ccc(N2CCO[C@H]3CN(Cc4ccc(F)cc4)C[C@H]32)nn1.O=C(O)C(F)(F)F.O=C(O)C(F)(F)F | -13.42%
35 | COCC1CN(c2ccc(C)nn2)Cc2cnn(C)c21.O=C(O)C(F)(F)F.O=C(O)C(F)(F)F (stereo unspecified) | 33.23%
36 | COc1ccc(Oc2ncccc2C(F)(F)F)cc1CN1CCCC1 | 7.068%
37 | O=C(O)C(F)(F)F.O=C(O)C(F)(F)F.c1cc(CN2CCc3ncc(CN4CCCCC4)n3CC2)cs1 | -20.06%
38 | CCCc1nc(N2CCCC(CCOC)C2)c2cnn(C)c2n1 (stereo unspecified) | -22.83%
39 | Cc1nc(Cc2ccc(F)cc2)cc(C2COCCN2)n1.Cl (stereo unspecified) | 12.05%
40 | COCCn1ccnc1CN(Cc1ccccn1)Cc1sccc1C | 88.17%
41 | CNC(=O)c1cc2c(nc1NCC1CC1)CCN(CC1CC1)CC2.O=C(O)C(F)(F)F.O=C(O)C(F)(F)F | -24.38%
42 | O=c1[nH]c(N2CCCCC2)nc2c1CCN(Cc1cccnc1)C2 | -9.833%
43 | Cc1ccc(CN2C[C@@H]3CN(C(=O)c4cccn4C)C[C@@H]3C2)cc1.O=C(O)C(F)(F)F | -6.874%
44 | OCC1CCN(c2ccc(NCc3ccsc3)nc2)CC1 | 11.8%
45 | CN(Cc1noc(C2CC2)n1)C1CCN(CCc2cccs2)C1 (stereo unspecified) | 12.6%
46 | Cc1cnc(C(=O)N2Cc3ncn(C)c3C(COCC(C)C)C2)cn1.O=C(O)C(F)(F)F (stereo unspecified) | 6.608%

Row | SMILES | Percent Effect
47 | O=C(Nc1ccccc1)N1C[C@H]2C[C@H](C(=O)N3CCCC3)[C@@H](C1)O2 | -25.79%
48 | CCC1(O)CCCN(c2ncnc3c2c(C)nn3C)C1 (stereo unspecified) | 10.34%
49 | Cc1noc(C)c1CN1CCC2(CC1)C(c1cnn(C)c1)CC(=O)N2C.O=C(O)C(F)(F)F (stereo unspecified) | 38.42%
50 | O=C(NC1CCCC1)c1nc2c(o1)CN(CCO)C2 | 51.46%
51 | COCCN(C)c1ccc(NCc2ccsc2)nc1 | 90.49%
52 | O=C(O)C(F)(F)F.O=C(O)C(F)(F)F.c1ccc(N2CCC3(COCCN(c4ncccn4)C3)C2)nc1 (stereo unspecified) | 3.163%
53 | CCC(CNC(=O)c1ccccc1Br)N1CCc2ccccc2C1 (stereo unspecified) | -2.045%
54 | CSc1[nH]nc(NC(=O)c2ccncc2)c1C#N | 6.331%
55 | COc1cc(C(=O)Nc2nc(C)no2)ccc1OC1CCCC1 | -1.479%
56 | Cc1cccc(CN2CC[C@@H]3[C@@H]2CCN3Cc2cccs2)n1.O=C(O)C(F)(F)F.O=C(O)C(F)(F)F | -14.73%
57 | CCOc1ccc(Cl)cc1C1CCCN1.Cl (stereo unspecified) | -11.35%
58 | CCN(CCN(C)C)c1nc(CCN)nc2sc(C)c(C)c12 | 91.54%
59 | O=C(CCc1ccccc1Br)NS(=O)(=O)c1ccc2c(c1)OCCO2 | 6.065%
60 | Cc1nc(CN2CCCC(N(C)c3cnc4ccccc4n3)C2)no1 (stereo unspecified) | 68.17%
61 | CCc1nc(CN2CCCC(N(C)CCc3cccs3)C2)no1 (stereo unspecified) | 22.05%
62 | CN1CC(=O)N(c2cccc(F)c2)CC12CCN(S(C)(=O)=O)C2.O=C(O)C(F)(F)F (stereo unspecified) | -1.241%
63 | Cl.NC(=O)COc1ccc(CNCc2ccc(F)cc2)cc1 | -18.87%
64 | Cc1ccc(-c2nc(CN3CCn4c(nnc4C4CC4)C3)cs2)o1 | 171.6%
65 | Cc1cnn(CC2CCCN2CCc2nc3ccccc3c(=O)[nH]2)c1 (stereo unspecified) | 98.35%
66 | Cc1ccc(CNC2CCCc3c2cnn3Cc2ccccc2)s1.Cl (stereo unspecified) | 52.93%
67 | O=C(C1CCCCO1)N1CCc2ncnc(NCc3ccon3)c2CC1 (stereo unspecified) | 17.45%
68 | Cc1cnn(CC2CCCN2CC(=O)Nc2nccs2)c1 (stereo unspecified) | 102.3%
69 | COCC1CN(Cc2ccc3c(c2)OCO3)Cc2ncn(C)c21.O=C(O)C(F)(F)F.O=C(O)C(F)(F)F (stereo unspecified) | -21.56%

Row | SMILES | Percent Effect
70 | CC(C)Cc1cc(CN2C[C@H]3CC[C@@H]2CN(Cc2cscn2)C3)n[nH]1 | 107.7%
71 | CN(CCc1ccccn1)C(=O)c1cnn(-c2ccccc2F)c1N | 25.3%
72 | Cc1nc(Nc2nncs2)cc(C2CCCN2C)n1 (stereo unspecified) | -13.41%
73 | CO[C@@H]1CC[C@H]2[C@H]1OCCN2Cc1ccc(F)cc1.O=C(O)C(F)(F)F | -14.29%
74 | CC(C)CC(NC(=O)c1ccco1)c1nc2cccnc2n1C (stereo unspecified) | -10.38%
75 | CC(c1cccc(-c2nccn2CCc2ccccn2)c1)N(C)C (stereo unspecified) | -27.93%
76 | Cn1c(CCNc2nccnc2C#N)nc2cc(Cl)ccc21 | -3.646%
77 | Cn1cc(-c2csc(N3CCCCCC3)n2)cn1 | 70.2%
78 | CC(C)C[C@H](N)COc1cccc(F)c1Oc1cccc(Cl)c1 | 103.9%
79 | Cn1ccnc1-c1nc(NC2CCCC2)ncc1-c1cccc(F)c1 | 85.28%
80 | COc1ccc2c(c1)CN(Cc1nc3c(cnn3C)c(=O)[nH]1)CC2 | -0.696%
81 | CN(CCc1ccncc1)Cc1nccn1Cc1ccccc1 | 9.887%
82 | Cc1cnc(N2CCC3(CCN(Cc4csc(C)n4)C3=O)C2)nc1.O=C(O)C(F)(F)F (stereo unspecified) | -3.389%
83 | Cl.Cn1nc(C2CCN(C(=O)CCN3CCOCC3)CC2)c2cccnc21 | 0.9946%
84 | Cc1ccccc1C1CCN(CCNC(=O)CS(C)(=O)=O)C1 (stereo unspecified) | -16.65%
85 | COCCn1cc2c(n1)C(CNC(=O)c1cc(C)[nH]c1C)OCC2 (stereo unspecified) | 38.13%
86 | Cc1cnn(CC2CN(CCS(C)(=O)=O)CCO2)c1 (stereo unspecified) | 3.305%
87 | O=C(O)C(F)(F)F.O=C(O)C(F)(F)F.O=C(O)C(F)(F)F.c1ccc(CN2CCCC3(CCN(Cc4cccs4)C3)C2)nc1 (stereo unspecified) | 0.0284%
88 | Cn1cc(CN2CCC[C@]3(C[C@@H](Oc4ccccn4)CO3)C2)cn1.O=C(O)C(F)(F)F.O=C(O)C(F)(F)F | 27.52%
89 | Cc1nc(CN2CCO[C@@H]3CN(Cc4cccs4)C[C@@H]3C2)cs1.O=C(O)C(F)(F)F.O=C(O)C(F)(F)F | -15.47%
90 | CCOC(=O)Cc1csc(NC(=O)c2cc(=O)c(OC)c[nH]2)n1 | 26.29%
91 | CC(=O)N1C(CN2CCCC2)C[C@@H]2CN(C(=O)c3ccoc3)CC[C@@H]21.O=C(O)C(F)(F)F (stereo partly specified) | -8.828%
